Read-out in test [1]: Tumor necrosis factor receptor superfamily member 6 (Homo sapiens) (UniProt P25445)
Briefly: LTEA_HepaRG_FAS: Life Technologies and Expression Analysis (LTEA) Assay for Fas cell surface death receptor (FAS) using HepaRG (AID 2283447). To be noted: mRNA level, 48 h; actives raise or lower the signal. The gist of the method: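 FAS transcript level was measured by TaqMan qRT-PCR against three housekeeping genes after 48 h chemical exposure. Cells were HepaRG, 0.5% DMSO vehicle, with a top concentration of 100 uM and half-log dilutions over eight points, in duplicate.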

Read-out in test [2]: Fatty acid synthase (Homo sapiens) (UniProt P49327)
Kind of test: LTEA_HepaRG_FASN: Life Technologies and Expression Analysis (LTEA) Assay for Fatty Acid Synthase (FASN) using HepaRG (AID 2283448). The settings on record: mRNA level, 48 h; actives raise or lower the signal. The gist of the method:
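In human HepaRG cultures, 48 h chemical exposure (up to 100 uM, 0.5% DMSO) preceded TaqMan qRT-PCR of FASN.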

Read-out in test [3]: Cyclin Dependent Kinase Inhibitor 1A (CDKN1A), CDKN1A (gene 1026)
Kind of test: LTEA_HepaRG_CDKN1A: Life Technologies and Expression Analysis (LTEA) Assay for Cyclin Dependent Kinase Inhibitor 1A (CDKN1A) using HepaRG (AID 2283450). To be noted: mRNA level, 48 h; actives raise or lower the signal. The essentials:
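Differentiated HepaRG cells in serum-free induction medium, exposed 48 h in duplicate to eight half-log concentrations up to 100 uM in 0.5% DMSO. mRNA measured by TaqMan qRT-PCR, normalized to ACTB, GAPDH, POLR2A; bidirectional fit versus DMSO.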

Read-out in test [4]: catalase (CAT), CAT (gene 847)
Kind of test: LTEA_HepaRG_CAT: Life Technologies and Expression Analysis (LTEA) Assay for catalase (CAT) using HepaRG (AID 2283452). The settings on record: mRNA level, 48 h; actives raise or lower the signal. The gist of the method: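 Expression of CAT was quantified by TaqMan qRT-PCR with ACTB/GAPDH/POLR2A normalization after 48 h chemical exposure of HepaRG. Eight-point half-log series, top 100 uM, in 0.5% DMSO; gain or loss fitted against vehicle.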

Read-out in test [5]: flavin-containing dimethylaniline monooxygenases 3 (FMO3), FMO3 (gene 2328)
Kind of test: LTEA_HepaRG_FMO3: Life Technologies and Expression Analysis (LTEA) Assay for flavin-containing dimethylaniline monooxygenases 3 (FMO3) using HepaRG (AID 2283453). To be noted: mRNA level, 48 h; actives raise or lower the signal. The essentials:
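Eight-point concentration-response in serum-free HepaRG cultures (top 100 uM, 0.5% DMSO, 48 h). Read-out: FMO3 mRNA level normalized to three endogenous control genes, fitted bidirectionally versus vehicle.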

Read-out in test [6]: Cytochrome P450 (CYP1A1), CYP1A1 (gene 1543)
Kind of test: LTEA_HepaRG_CYP1A1: Life Technologies and Expression Analysis (LTEA) Assay for Cytochrome P450 (CYP1A1) using HepaRG (AID 2283454). To be noted: mRNA level, 48 h; actives raise or lower the signal. The gist of the method: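 Differentiated human HepaRG cells, after 48 h plating, exposed in duplicate for 48 h in serum-free induction medium to 8 half-log concentrations up to 100 uM in 0.5% DMSO. CYP1A1 mRNA by qRT-PCR, normalized to ACTB/GAPDH/POLR2A; bidirectional fit versus DMSO.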

Read-out in test [7]: Forkhead box O1 (FOXO1), FOXO1 (gene 2308)
Kind of test: LTEA_HepaRG_FOXO1: Life Technologies and Expression Analysis (LTEA) Assay for Forkhead box O1 (FOXO1) using HepaRG (AID 2283456). To be noted: mRNA level, 48 h; actives raise or lower the signal. The gist of the method: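 FOXO1 transcript quantified by qRT-PCR after 48 h chemical exposure (top 100 uM, half-log steps, 0.5% DMSO) of HepaRG cells, housekeeping-normalized (ACTB/GAPDH/POLR2A). Changes fitted in both directions relative to vehicle.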

Test [8] is described as follows: CEETOX_H295R_TESTO: CeeTox H295R High-throughput Steroidogenesis Assay for Testosterone (TESTO) (AID 2283457). The settings on record: actives raise or lower the signal. The essentials: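 H295R adrenal cells, passage ≤10, exposed to chemicals for 48 h. Testosterone in medium measured by MTBE extraction and HPLC-MS/MS against a 7-point standard curve. Bidirectional fit versus DMSO; MTT viability checked in the same wells.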

Read-out in test [9]: growth arrest and DNA damage 45 (GADD45A), GADD45A (gene 1647)
Briefly: LTEA_HepaRG_GADD45A: Life Technologies and Expression Analysis (LTEA) Assay for growth arrest and DNA damage 45 (GADD45A) using HepaRG (AID 2283458). The settings on record: mRNA level, 48 h; actives raise or lower the signal. The gist of the method: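 Eight-point concentration-response in HepaRG cells: 48 h chemical exposure, 0.5% DMSO vehicle, top dose 100 uM. Normalized qRT-PCR mRNA readout with bidirectional fitting relative to DMSO.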

Read-out in test [10]: Forkhead box O3 (FOXO3), FOXO3 (gene 2309)
Kind of test: LTEA_HepaRG_FOXO3: Life Technologies and Expression Analysis (LTEA) Assay for Forkhead box O3 (FOXO3) using HepaRG (AID 2283459). The settings on record: mRNA level, 48 h; actives raise or lower the signal. The essentials: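 FOXO3 transcript measured by qRT-PCR (normalized to ACTB, GAPDH, POLR2A) after 48 h exposure of HepaRG cells in serum-free induction medium. Duplicates, eight half-log concentrations up to 100 uM, 0.5% DMSO; gain or loss fitted against DMSO.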

Read-out in test [11]: ABC Transporter (ABCB1), ABCB1 (gene 5243)
Briefly: LTEA_HepaRG_ABCB1: Life Technologies and Expression Analysis (LTEA) Assay for ABC Transporter (ABCB1) using HepaRG (AID 2283460). To be noted: mRNA level, 48 h; actives raise or lower the signal. The gist of the method:
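ABCB1 transcript level measured by TaqMan qRT-PCR against three housekeeping genes after 48 h chemical exposure of differentiated HepaRG cells. Top concentration 100 uM, half-log steps, eight points, 0.5% DMSO vehicle; bidirectional fit relative to DMSO.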

Read-out in test [12]: growth arrest and DNA damage 45 (GADD45B), GADD45B (gene 4616)
Kind of test: LTEA_HepaRG_GADD45B: Life Technologies and Expression Analysis (LTEA) Assay for growth arrest and DNA damage 45 (GADD45B) using HepaRG (AID 2283461). To be noted: mRNA level, 48 h; actives raise or lower the signal. The gist of the method:
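Differentiated human HepaRG cells in serum-free induction medium exposed 48 h in duplicate to eight concentrations, top 100 uM, half-log steps, 0.5% DMSO. GADD45B mRNA by TaqMan qRT-PCR, normalized to ACTB, GAPDH, POLR2A; bidirectional fit versus DMSO.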

Read-out in test [13]: ABC Transporter (ABCC3), ABCC3 (gene 8714)
Briefly: LTEA_HepaRG_ABCC3: Life Technologies and Expression Analysis (LTEA) Assay for ABC Transporter (ABCC3) using HepaRG (AID 2283462). The settings on record: mRNA level, 48 h; actives raise or lower the signal. The essentials: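 Differentiated human HepaRG cells exposed 48 h in serum-free induction medium, 0.5% DMSO vehicle, 8-point half-log series to 100 uM in duplicate. ABCC3 mRNA by qRT-PCR, normalised to ACTB, GAPDH, POLR2A; bidirectional fit vs DMSO.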

Read-out in test [14]: ABC Transporter (ABCB11), ABCB11 (gene 8647)
Briefly: LTEA_HepaRG_ABCB11: Life Technologies and Expression Analysis (LTEA) Assay for ABC Transporter (ABCB11) using HepaRG (AID 2283463). To be noted: mRNA level, 48 h; actives raise or lower the signal. The gist of the method: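 ABCB11 transcript levels quantified by TaqMan qRT-PCR against three housekeeping genes after 48 h chemical exposure of HepaRG cultures. Concentrations up to 100 uM in half-log steps, 0.5% DMSO vehicle; both induction and suppression scored.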

Read-out in test [15]: ABC Transporter (ABCC2), ABCC2 (gene 1244)
Kind of test: LTEA_HepaRG_ABCC2: Life Technologies and Expression Analysis (LTEA) Assay for ABC Transporter (ABCC2) using HepaRG (AID 2283464). The settings on record: mRNA level, 48 h; actives raise or lower the signal. The essentials: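 Differentiated HepaRG cells in serum-free induction medium exposed 48 h to eight half-log concentrations up to 100 uM, 0.5% DMSO, in duplicate. ABCC2 mRNA measured by qRT-PCR (TaqMan, Fluidigm), normalized to ACTB, GAPDH and POLR2A. Fitted in both directions against DMSO.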

Read-out in test [16]: Broad substrate specificity ATP-binding cassette transporter ABCG2 (Homo sapiens) (UniProt Q9UNQ0)
Kind of test: LTEA_HepaRG_ABCG2: Life Technologies and Expression Analysis (LTEA) Assay for ABC Transporter (ABCG2) using HepaRG (AID 2283465). The settings on record: mRNA level, 48 h; actives raise or lower the signal. The essentials: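 ABCG2 transcript was quantified by TaqMan qRT-PCR against three housekeeping genes in HepaRG cells. Cells were treated in duplicate for 48 h across an 8-point half-log series up to 100 uM, with 0.5% DMSO vehicle. Gain or loss versus DMSO was fit.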

Read-out in test [17]: ATP-citrate lyase (ACLY), ACLY (gene 47)
Briefly: LTEA_HepaRG_ACLY: Life Technologies and Expression Analysis (LTEA) Assay for ATP-citrate lyase (ACLY) using HepaRG (AID 2283466). The settings on record: mRNA level, 48 h; actives raise or lower the signal. The gist of the method:
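ACLY mRNA quantified by qRT-PCR on Fluidigm arrays against three housekeeping genes, after 48 h chemical treatment of HepaRG cells (top concentration 100 uM, half-log steps, 0.5% DMSO vehicle). Up- or down-regulation fitted relative to DMSO.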

Read-out in test [18]: Cyclin D1 (CCND1), CCND1 (gene 595)
Briefly: LTEA_HepaRG_CCND1: Life Technologies and Expression Analysis (LTEA) Assay for Cyclin D1 (CCND1) using HepaRG (AID 2283451). To be noted: mRNA level, 48 h; actives raise or lower the signal. The gist of the method:
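Differentiated HepaRG cells exposed 48 h in serum-free induction medium to eight half-log concentrations from 100 uM top, 0.5% DMSO, duplicates. CCND1 mRNA measured by Fluidigm TaqMan qRT-PCR, normalised to ACTB, GAPDH, POLR2A; bidirectional fit.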

Read-out in test [19]: Cyclin D2 (CCND2), CCND2 (gene 894)
Kind of test: LTEA_HepaRG_CCND2: Life Technologies and Expression Analysis (LTEA) Assay for Cyclin D2 (CCND2) using HepaRG (AID 2283449). The settings on record: mRNA level, 48 h; actives raise or lower the signal. The gist of the method:
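CCND2 transcript levels, quantified by qRT-PCR and normalised to three housekeeping genes, were fitted bidirectionally against 0.5% DMSO. HepaRG cultures were dosed 48 h in duplicate with an 8-point half-log series up to 100 uM.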

Drawing on PubChem BioAssay (EPA / NIEHS), this text covers outcome and AC50 for four molecules.

The source made the active and inactive calls. Rule for the calls: active = hit-call score of the fitted dose curve at least 0.9, where 1 is the maximum; inactive = score below 0.9.

Sequence of Fatty acid synthase (Homo sapiens) (P49327 whole entry, looked up): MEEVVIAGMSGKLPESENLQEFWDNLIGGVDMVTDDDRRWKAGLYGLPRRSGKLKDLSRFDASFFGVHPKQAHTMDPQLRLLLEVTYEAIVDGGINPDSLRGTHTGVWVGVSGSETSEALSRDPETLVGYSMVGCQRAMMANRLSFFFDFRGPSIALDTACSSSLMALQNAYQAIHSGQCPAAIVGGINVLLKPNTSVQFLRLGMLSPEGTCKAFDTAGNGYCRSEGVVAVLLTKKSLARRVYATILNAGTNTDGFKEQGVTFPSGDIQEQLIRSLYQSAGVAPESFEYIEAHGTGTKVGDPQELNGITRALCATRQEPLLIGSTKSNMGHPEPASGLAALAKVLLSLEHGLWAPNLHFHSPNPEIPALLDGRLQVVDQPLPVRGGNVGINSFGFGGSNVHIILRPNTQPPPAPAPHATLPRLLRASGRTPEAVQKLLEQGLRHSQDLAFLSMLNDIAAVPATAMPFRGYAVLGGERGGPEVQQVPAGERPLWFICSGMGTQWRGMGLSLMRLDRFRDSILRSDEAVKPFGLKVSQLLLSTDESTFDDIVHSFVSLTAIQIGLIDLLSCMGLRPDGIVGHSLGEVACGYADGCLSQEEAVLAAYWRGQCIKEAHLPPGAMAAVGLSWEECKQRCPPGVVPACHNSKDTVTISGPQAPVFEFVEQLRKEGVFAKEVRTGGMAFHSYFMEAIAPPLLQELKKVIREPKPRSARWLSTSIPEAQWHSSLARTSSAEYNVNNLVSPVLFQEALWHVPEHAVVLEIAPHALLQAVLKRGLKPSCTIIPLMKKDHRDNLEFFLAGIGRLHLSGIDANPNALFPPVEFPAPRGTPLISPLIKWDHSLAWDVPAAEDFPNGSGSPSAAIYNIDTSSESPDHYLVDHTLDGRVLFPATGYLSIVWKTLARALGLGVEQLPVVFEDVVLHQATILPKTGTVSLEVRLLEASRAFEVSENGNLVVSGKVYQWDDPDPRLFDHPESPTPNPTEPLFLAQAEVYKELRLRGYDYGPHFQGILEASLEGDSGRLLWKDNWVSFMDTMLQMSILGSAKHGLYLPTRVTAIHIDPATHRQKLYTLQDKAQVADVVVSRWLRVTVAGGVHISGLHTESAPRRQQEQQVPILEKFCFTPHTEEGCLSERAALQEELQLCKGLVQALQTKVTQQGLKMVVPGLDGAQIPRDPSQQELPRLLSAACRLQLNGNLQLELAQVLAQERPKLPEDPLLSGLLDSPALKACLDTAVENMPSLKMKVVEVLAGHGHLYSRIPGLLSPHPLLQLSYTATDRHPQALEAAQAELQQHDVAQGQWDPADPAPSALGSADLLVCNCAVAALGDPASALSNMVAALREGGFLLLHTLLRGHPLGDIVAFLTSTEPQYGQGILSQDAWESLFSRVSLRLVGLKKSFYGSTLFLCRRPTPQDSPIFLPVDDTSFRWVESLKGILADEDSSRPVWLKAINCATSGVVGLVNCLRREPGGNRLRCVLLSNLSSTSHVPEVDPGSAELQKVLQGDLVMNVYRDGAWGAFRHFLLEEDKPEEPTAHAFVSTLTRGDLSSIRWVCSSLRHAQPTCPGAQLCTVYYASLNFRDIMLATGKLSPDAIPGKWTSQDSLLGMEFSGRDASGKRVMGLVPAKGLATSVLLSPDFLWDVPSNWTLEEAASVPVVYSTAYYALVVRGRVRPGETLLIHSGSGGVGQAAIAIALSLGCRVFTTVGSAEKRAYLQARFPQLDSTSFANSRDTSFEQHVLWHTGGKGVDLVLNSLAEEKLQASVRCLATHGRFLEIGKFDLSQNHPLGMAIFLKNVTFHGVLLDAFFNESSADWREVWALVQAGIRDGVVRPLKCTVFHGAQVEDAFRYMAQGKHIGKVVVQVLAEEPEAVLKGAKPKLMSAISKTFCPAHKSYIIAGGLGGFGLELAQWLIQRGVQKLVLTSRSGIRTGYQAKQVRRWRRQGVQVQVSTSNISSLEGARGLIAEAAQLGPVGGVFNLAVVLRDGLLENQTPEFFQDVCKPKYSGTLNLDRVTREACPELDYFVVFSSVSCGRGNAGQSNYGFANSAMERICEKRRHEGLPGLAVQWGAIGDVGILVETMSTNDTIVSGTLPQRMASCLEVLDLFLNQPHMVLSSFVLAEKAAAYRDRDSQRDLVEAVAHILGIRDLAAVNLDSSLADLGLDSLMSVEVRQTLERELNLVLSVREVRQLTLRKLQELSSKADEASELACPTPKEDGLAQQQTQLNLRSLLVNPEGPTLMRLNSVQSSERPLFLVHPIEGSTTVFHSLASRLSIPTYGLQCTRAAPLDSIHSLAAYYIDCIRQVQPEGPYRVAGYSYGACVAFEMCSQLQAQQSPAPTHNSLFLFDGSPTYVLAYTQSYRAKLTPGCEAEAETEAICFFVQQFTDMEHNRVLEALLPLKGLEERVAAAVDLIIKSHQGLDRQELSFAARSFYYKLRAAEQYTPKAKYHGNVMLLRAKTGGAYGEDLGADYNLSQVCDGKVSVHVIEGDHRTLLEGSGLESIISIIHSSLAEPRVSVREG
Sequence of Broad substrate specificity ATP-binding cassette transporter ABCG2 (Homo sapiens) (Q9UNQ0 whole entry, looked up): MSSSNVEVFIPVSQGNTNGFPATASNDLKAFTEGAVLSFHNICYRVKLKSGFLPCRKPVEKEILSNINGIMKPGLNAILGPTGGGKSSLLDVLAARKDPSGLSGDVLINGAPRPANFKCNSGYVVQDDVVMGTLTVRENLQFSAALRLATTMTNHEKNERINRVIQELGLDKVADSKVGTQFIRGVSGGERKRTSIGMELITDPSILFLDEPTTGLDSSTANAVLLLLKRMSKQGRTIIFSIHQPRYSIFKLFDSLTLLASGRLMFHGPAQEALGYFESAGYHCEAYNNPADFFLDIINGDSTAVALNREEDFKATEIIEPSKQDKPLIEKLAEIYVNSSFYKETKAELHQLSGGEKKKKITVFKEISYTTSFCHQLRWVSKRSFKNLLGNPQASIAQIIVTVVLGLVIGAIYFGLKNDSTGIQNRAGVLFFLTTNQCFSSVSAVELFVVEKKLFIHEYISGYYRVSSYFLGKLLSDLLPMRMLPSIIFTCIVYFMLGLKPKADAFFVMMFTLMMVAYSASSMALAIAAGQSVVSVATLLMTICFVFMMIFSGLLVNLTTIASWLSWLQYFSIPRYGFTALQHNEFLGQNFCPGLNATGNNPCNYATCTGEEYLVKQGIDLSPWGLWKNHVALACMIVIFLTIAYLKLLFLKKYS

For `Cc1cccc(Nc2cc(Cl)nc(SCC(=O)O)n2)c1C`, the outcome in [1], in [2], in test [3], in [4], in test [5] and in test [7] was inactive. Moreover, the molecule was classed as inactive in [8], in test [9], in test [10], in [12], in test [13] and in [14]. Moreover, the call in test [16] and in test [17] was inactive. The AC50 in test [6] was 50 µM (active); in test [11], 50 µM (active); in [15] it was 82.3 µM (active).

As for `CCCCOC(=O)CCCCCCCCC(=O)OCCCC`, the call in [1], in test [2], in test [3], in test [18], in test [4] and in [5] was inactive. Also, the molecule was called inactive in test [6], in test [7], in test [9], in test [10], in test [11] and in test [12]. Moreover, the call in test [13], in [16] and in test [17] was inactive.

Consider `Cc1ccc(N(C)C)cc1`, for which the molecule was called inactive in [1], in test [2], in test [19], in test [3], in test [4] and in test [5]. In addition, the result in [7], in test [9], in [10], in [11], in test [12] and in [13] was inactive. For the same molecule, the molecule was called inactive in [14], in [16] and in test [17]. In addition, the concentration at half-maximal activity (AC50) in test [6] was 22.6 µM (active).

As for `NS(=O)(=O)c1cc2c(cc1Cl)NCNS2(=O)=O`, the result in test [1], in [2], in test [19], in test [3], in test [4] and in [5] was inactive. Also, the result in [6], in test [7], in test [9], in test [10], in test [11] and in test [12] was inactive. Also, the molecule was called inactive in test [13], in test [16] and in [17].
